RORg inh – ROR gamma (mouse) transcription inhibition | P51450 | Drosophila S2 Gal4-RORgamma UAS-luciferase reporter, 20 h | Potency, µM (doses to about 53.6 µM), for inactives: top-dose activity change, negative = inhibition, actives largely listed as inhibitors | 310,000 compounds, 5.4% hits; note: % is set by controls: 0 for no effect and ±100 for the full control effect; nearly all actives have a fitted effect of over 60% in size
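A Gal4/UAS one-hybrid system in insect cells: metallothionein-promoter Gal4–ROR gamma fusion plus Photinus luciferase reporter. Copper sulfate 700 uM final, 20 hr ambient incubation, luminescent detection after 10 min with reagent.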
PINK1 expr mod – PINK1 expression modulation; PINK1 immunofluorescence, high-content cytometry, 24 h; Potency, µM (series often up to 76.6 µM), without a hit: at the highest dose activation (PINK1 increase), hits mostly activators; 410,000 compounds, 0.2% hits; active = well fitted activation curve with a large enough effect; inconclusive = small, poorly fitted or top-dose-only effect; cell line not stated here; note: % of control where 0% means no effect; nearly all actives have a fitted effect of over 65% in size
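PINK1 protein, normally rapidly degraded, was detected by immunofluorescence after 24 hour compound treatment of a stable cell line. Titration data (5 concentrations) came from laser-scanning cytometry, with CCCP-treated wells as controls.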
Sfp inh – blocks B. subtilis Sfp PPTase activity; Q9F4F7; Biochemical Sfp PPTase activity, qHTS; Potency, µM, inactives show largest response in the series, negative = inhibition, actives largely listed as inhibitors; 310,000 compounds, 3.5% hits; AID 1490;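 note: the enzyme is Sfp with the accession as filed and its product quenches rhodamine fluorescence; 0% = enzyme reaction without inhibitor and -100% = no enzyme wells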
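Fluorescence-quenching assay: 15 nM Sfp-PPTase preincubated 15 min at room temperature with compound, then 5 uM rhodamine-CoA and 12.5 uM BHQ-2-labelled YbbR peptide added. Fluorescence (ex 525/em 598 nm) read at start and after 30 min; difference gives rate.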
Epigenetic derep – regulators of epigenetic silencing causing reporter derepression in mouse cells. murine LDR cells, GFP reporter derepression, 30 h. AID 1865. 280,000 compounds, 0.2% hits. Potency, µM (top dose mostly 53.9 µM), for the others: top-dose GFP activation, usual class: activators; note: % of control where 0% means no effect; nearly all actives have a fitted effect of over 60% in size
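GFP-positive cell count by laser-scanning cytometry (objects 20–120 um) after 30 h, 37 C compound exposure of murine LDR cells; reporter is CMV-GFP integrated at a silenced locus, inducible by HDAC or DNMT inhibitors.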
ClpP mod – qHTS Assay for Activators of ClpP | purified B. subtilis ClpP, FRET peptide cleavage, 20 min | ATP-dependent Clp protease proteolytic subunit (Bacillus subtilis (strain 168)), P80244 | AID 651965, 2013 | 340,000 compounds, 1.9% hits | Potency, µM (series often up to 57.5 µM), for the others: at the top dose activity change, negative = active; active = well fitted falling curve with a large enough effect; inconclusive = small, poorly fitted or top-dose-only effect; inactive = no such curve, though single readings can be large or run the other way; note: the source files actives as falling curves though it sought activators and does not explain the sign; nearly all actives have a fitted effect of over 65% in size
Target sequence (P80244 whole entry, looked up): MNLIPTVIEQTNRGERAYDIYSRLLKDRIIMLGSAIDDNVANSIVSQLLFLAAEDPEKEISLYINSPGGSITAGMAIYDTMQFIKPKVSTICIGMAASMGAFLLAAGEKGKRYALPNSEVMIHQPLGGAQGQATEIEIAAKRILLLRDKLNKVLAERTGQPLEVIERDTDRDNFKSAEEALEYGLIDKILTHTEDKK
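Purified B. subtilis ClpP, 10 microg/mL final in Tris/HCl pH8 with KCl, BSA, glycerol and Tween-20, cleaved an Abz/nitrotyrosine-quenched decapeptide. Fluorescence (ex 320, em 430) was read at 0 and 20 min at room temperature. Delta was normalized to 5.8 microM ADEP and DMSO/no-enzyme controls.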
Gal4-VP16 FLuc – inhibits Gal4-VP16 luciferase reporter, ROR gamma counter-screen | Drosophila S2 Gal4-VP16 UAS-luciferase, luminescence, 20 h | Potency, µM (titrated, usually from 53.6 µM), for the others: at the top dose activity, negative = inhibition, most hits filed as inhibitors | 310,000 compounds, 3.5% hits | AID 2546;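 note: Gal4-VP16 expression switched on by copper sulfate through the metallothionein promoter; % is set by controls: 0 for no effect and ±100 for the full control effect; nearly all actives have a fitted effect of over 50% in size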
The depositor's hits bear a star; ? = inconclusive; · = no result given; [ ] = remark or other dose. The list is not random: actives were taken first. Their share in the collection is about 8.1%. Unless noted, calls come from the whole dose curve; as a rule, active = well fitted curve in the direction sought with a large enough effect; inconclusive = small, poorly fitted or top-dose-only effect, or another doubt; inactive = no such curve, though single readings can be large; an effect the other way counts as inactive or inconclusive. Potency is the fitted concentration of half-maximal effect.

SMILES | RORg inh | PINK1 expr mod | Sfp inh | Epigenetic derep | ClpP mod | Gal4-VP16 FLuc
COc1ccccc1Cn1c(/C=C/c2ccccc2)nc2ccccc21 | ? | ? | -18% | 5% | 5% | 22µM*
Cc1ccccc1-n1c(N)cc(=O)[nH]c1=S | 5% | -2%[38.3 µM] | 7% | 2% | -1% | 3%
CCc1nc2cc(C(=O)N3CCC[C@H]3C(=O)OC)cc(NC(=O)c3ccccc3OC)c2n1C | · | 0% | · | · | · | ·
CC(C)(C)c1ccc(-c2nc(SCC(=O)Nc3ccc(Cl)cc3)[nH]c(=O)c2C#N)cc1 | · | 2% | · | -2% | -4% | ·
N#Cc1c(SCC(=O)Nc2ccccc2C(F)(F)F)sc2c(O)cc(=O)[nH]c12 | 0% | 1% | 14µM* | · | · | -2%
C/C(=N/Nc1ccc(C(=O)O)cc1)c1ccc(O)c(O)c1O | ? | 2% | 40µM* | -1% | -3% | -18%
N#Cc1c(SCC(=O)Nc2nccs2)sc2c(O)cc(=O)[nH]c12 | 15% | 0% | 40µM* | · | 0% | 19%
COC(=O)C(c1ccc(OC)c(OC)c1)C1c2ccccc2C=C(C)N1C(=O)OC (stereo unspecified) | 35% | · | ? | 5% | · | -10%
CC(C)C(=O)NCCCc1ccccc1 | 1% | 1% | 9% | -2% | -1% | -6%
S=C1NCN(C2CCCCC2)CN1CCc1ccccc1 | 2.8µM* | -1% | 13% | 0% | · | 4µM*
CC(=O)NCCNC(=O)CCCc1nnc2n(C)c(=O)c3sccc3n12 | · | 1% | · | 4% | -18% | ·
Cc1ccc(Cl)cc1NC(=O)COC(=O)CC(C)(C)CC1=NS(=O)(=O)c2ccccc2N1 | · | 2% | · | 0% | 2% | ·
CC(C)c1cccc2cc3c(nc12)-c1cccc(=O)n1C3 | -20% | · | -5% | -2% | · | -11%
O=C(Nc1nnc(CSCc2ccc(Cl)cc2)s1)c1cccc([N+](=O)[O-])c1 | 11µM* | ? | 7% | 1% | 25µM* | 10µM*
COc1ccc(NC(=O)CCCc2nc(-c3ccco3)no2)c(OC)c1 | · | -1% | · | 2% | -1% | ·
CCOC(=O)C1CCN(c2cc3c(cc2NC(=O)c2ccc(Cl)cc2)n(C)c(=O)n3C)CC1 | · | -2% | · | 5% | -6% | ·
O=C(CCC1N=C2c3ccccc3N=C(SCc3ccccc3F)N2C1=O)NCc1ccc(F)cc1 (stereo unspecified) | · | 1% | · | -1% | 5% | ·
NC(N)=N/N=C/c1cccc([N+](=O)[O-])c1O | -8% | 1% | 11% | 1% | · | -10%
CCN(CC)c1ccc(/C=C(/C#N)C(=O)NCc2ccccc2)o1 | ? | 32µM* | -7% | ? | 1% | 0%
CCNc1ccc(Br)cc(C(=O)/C=C/c2ccc3c(c2)OCO3)c1=O | -20% | 0% | -81% | 2% | -5% | -6%
COC(=O)c1c(-c2cccs2)csc1NC(=O)c1cc(OC)c(OC)c(OC)c1 | · | 2% | · | 2% | 4% | ·
CCCCC1CC(/C(C)=N/NC(N)=O)OC1=O (stereo unspecified) | -9% | 0% | 14% | -1% | -2% | -7%
COc1ccccc1NS(=O)(=O)c1cccc(C(=O)OCC(=O)Nc2cc(C)on2)c1 | 11µM* | 0% | 24% | -1% | -1% | -25%
O=C(O)c1cccc(NC(=O)c2ccccc2)c1 | · | 3% | · | · | 0% | ·
